Test results as given in PubChem BioAssay (NCATS).
Results filed as inconclusive are left out. Calls of active or inactive are those of the source. Unless noted, calls follow the shape of the dose curve; as a rule, active = well fitted curve in the direction sought with a large enough effect; inconclusive = small, poorly fitted or top-dose-only effect, or another doubt; inactive = no such curve, though single readings can be large; an effect the other way counts as inactive or inconclusive.

Experiments:
[1] = target: Glucocorticoid receptor (Homo sapiens) (UniProt P04150); test: qHTS assay for small molecule antagonists of glucocorticoid receptor signaling (AID 588533; active = well fitted inhibition curve with a large enough effect in the signal ratio, with a control signal flat, not every such curve was filed as active; the % refers to the signal ratio;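 also: cells stimulated with 2 nM dexamethasone as agonist; % is scaled to controls: 0 for no effect and ±100 for the full control effect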)
Sequence of Glucocorticoid receptor (Homo sapiens) (P04150 whole entry, looked up): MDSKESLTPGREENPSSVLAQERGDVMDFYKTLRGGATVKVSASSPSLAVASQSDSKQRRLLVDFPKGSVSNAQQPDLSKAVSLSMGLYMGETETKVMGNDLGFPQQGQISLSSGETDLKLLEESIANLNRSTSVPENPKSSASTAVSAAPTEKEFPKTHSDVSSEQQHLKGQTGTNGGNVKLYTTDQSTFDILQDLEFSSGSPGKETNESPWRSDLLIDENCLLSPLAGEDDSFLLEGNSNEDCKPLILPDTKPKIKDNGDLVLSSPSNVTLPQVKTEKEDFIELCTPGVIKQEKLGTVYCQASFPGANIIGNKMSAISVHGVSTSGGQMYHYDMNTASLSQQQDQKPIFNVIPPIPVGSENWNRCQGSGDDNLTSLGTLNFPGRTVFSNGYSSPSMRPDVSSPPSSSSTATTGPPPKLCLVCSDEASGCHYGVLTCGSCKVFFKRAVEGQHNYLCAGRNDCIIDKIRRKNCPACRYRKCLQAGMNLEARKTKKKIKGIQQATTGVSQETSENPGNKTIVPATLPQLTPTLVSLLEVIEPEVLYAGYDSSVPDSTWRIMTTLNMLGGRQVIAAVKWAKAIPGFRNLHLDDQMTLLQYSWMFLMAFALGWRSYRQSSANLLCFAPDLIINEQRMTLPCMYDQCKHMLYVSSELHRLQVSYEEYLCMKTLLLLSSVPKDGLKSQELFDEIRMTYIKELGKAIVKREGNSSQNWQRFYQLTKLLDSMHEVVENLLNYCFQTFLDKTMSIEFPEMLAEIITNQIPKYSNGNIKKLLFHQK
Outline: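 Antagonist-mode qHTS: compound titrations added to GRE-bla HeLa cells, then dexamethasone 2 nM final; 18 h, 37 C. CCF4 FRET fluorescence normalized to dexamethasone and DMSO; IC50 from Hill fit.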

[2] = qHTS assay for small molecule agonists of retinoid X receptor alpha signaling (AID 588544; calls by dose curve;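 as to activation: 0% = DMSO basal wells and 100% = reference agonist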); settings: HEK293T RXRa-UAS-bla, beta-lactamase reporter, 18 h; 530 nm emission
[3] = target: Retinoic acid receptor RXR-alpha (Homo sapiens) (UniProt P19793); test: as above
Sequence of Retinoic acid receptor RXR-alpha (Homo sapiens) (P19793 whole entry, looked up): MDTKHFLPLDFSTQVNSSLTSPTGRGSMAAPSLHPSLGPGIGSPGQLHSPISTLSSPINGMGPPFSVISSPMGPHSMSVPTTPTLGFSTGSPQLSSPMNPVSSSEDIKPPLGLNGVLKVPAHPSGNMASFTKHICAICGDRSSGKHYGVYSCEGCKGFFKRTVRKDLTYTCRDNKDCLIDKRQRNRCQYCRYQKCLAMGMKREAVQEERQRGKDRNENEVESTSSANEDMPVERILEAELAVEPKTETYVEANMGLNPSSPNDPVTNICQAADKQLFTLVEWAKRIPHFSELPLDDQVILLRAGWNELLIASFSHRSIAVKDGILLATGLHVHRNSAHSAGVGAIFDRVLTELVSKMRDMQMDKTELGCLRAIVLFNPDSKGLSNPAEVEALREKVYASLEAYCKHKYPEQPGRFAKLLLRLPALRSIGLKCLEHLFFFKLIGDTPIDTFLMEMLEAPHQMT

[4] = target: Thyroid hormone receptor beta (Homo sapiens) (UniProt P10828); test: qHTS assay for small molecule agonists of thyroid hormone receptor beta signaling (AID 588545; calls by dose curve;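 also: 0% = DMSO only and 100% = 10 nM T3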)
Sequence of Thyroid hormone receptor beta (Homo sapiens) (P10828 whole entry, looked up): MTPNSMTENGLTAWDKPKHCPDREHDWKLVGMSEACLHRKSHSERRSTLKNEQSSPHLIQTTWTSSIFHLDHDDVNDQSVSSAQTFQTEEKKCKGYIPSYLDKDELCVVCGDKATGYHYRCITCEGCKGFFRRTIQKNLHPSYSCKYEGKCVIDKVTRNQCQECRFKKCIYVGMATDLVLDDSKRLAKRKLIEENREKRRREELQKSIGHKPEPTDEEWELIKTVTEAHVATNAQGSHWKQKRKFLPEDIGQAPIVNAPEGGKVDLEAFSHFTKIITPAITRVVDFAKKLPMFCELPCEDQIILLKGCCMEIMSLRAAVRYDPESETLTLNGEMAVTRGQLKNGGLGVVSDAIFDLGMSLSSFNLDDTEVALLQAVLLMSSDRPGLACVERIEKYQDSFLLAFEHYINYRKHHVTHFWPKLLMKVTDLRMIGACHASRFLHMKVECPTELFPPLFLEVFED
Outline: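 TR-UAS-bla-GripTite HEK 293 cells in medium with 2% charcoal/dextran FBS, 0.1 mM NEAA and 1 mM sodium pyruvate were treated with titrated compounds for 18 hrs at 37 C. Beta-lactamase reporter was read with CCF4 dye (ex 405, em 460/530 nm); EC50 from Hill fits.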

[5] = qHTS assay for small molecule antagonists of retinoid X receptor alpha signaling (AID 588546; active = well fitted inhibition curve with a large enough effect in the signal ratio, with a control signal flat, not every such curve was filed as active; the % refers to the signal ratio; also: potency is read from the fitted curve at half-maximal effect;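 as to max response: cells stimulated with 9-cis-retinoic acid as agonist; % is scaled to controls: 0 for no effect and ±100 for the full control effect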); settings: HEK293T RXRa-UAS-bla, beta-lactamase ratio, antagonist mode; measured here: W530 green channel, cytotoxicity proxy
Outline: (§1)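 Beta-lactamase reporter inhibition, read as CCF4 fluorescence ratio (ex 405, em 460/530 nm) after 2 h at RT. HEK293T UAS-bla cells, 2500/well, were stimulated with 9-cis-RA at 500 or 100 nM final alongside test compound for 18 h at 37 C.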

[6] = target: Retinoic acid receptor RXR-alpha (Homo sapiens) (UniProt P19793); test: as above; settings: HEK293T RXRa-UAS-bla, beta-lactamase ratio, antagonist mode
Outline: as §1

[7] = qHTS assay for small molecule activators of the p53 signaling pathway (AID 651743; active = well fitted activation curve with a large enough effect in the signal ratio, not every such curve was filed as active; the % refers to the signal ratio; also: potency is read from the fitted curve at half-maximal effect; as to activation: series mostly up to about 92 µM; % of control where 0% means no effect); settings: HCT-116 p53RE-bla, beta-lactamase FRET ratio, 16 h; activation: stronger effect = higher value
Outline: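 A beta-lactamase reporter under p53 response element control, stably carried by HCT-116 cells, reported pathway activation. Test compounds were applied for 16 hours at 37 C, and fluorescence was measured 2 hours after adding the B/G FRET substrate.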

[8] = qHTS assay for environmental chemicals that activate the Aryl hydrocarbon Receptor (AhR) signaling pathway (AID 651777); settings: 1A2-DRE human hepatoma cells, luciferase, 24 h; activation: stronger effect = higher value; also: % of control where 0% means no effect; nearly all actives have a fitted effect of over 15% in size
Outline: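 Human hepatoma 1A2-DRE cells, stably carrying a dioxin response element and CYP1A2 promoter driving luciferase, were exposed to compounds for 24 hr at 37 C and 5% CO2. Luciferase signal was then read after 30 min One-Glo at room temperature.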

[9] = target: Peroxisome proliferator-activated receptor alpha (Homo sapiens) (UniProt Q07869); test: qHTS assay for small molecule agonists of the peroxisome proliferator-activated receptor alpha (PPARalpha) signaling pathway (AID 651778); settings: PathHunter PPARalpha complementation, chemiluminescence, 6 h; max response: stronger effect = higher value; also: potency is read from the fitted curve at half-maximal effect; as to max response: % of control where 0% means no effect
Sequence of Peroxisome proliferator-activated receptor alpha (Homo sapiens) (Q07869 whole entry, looked up): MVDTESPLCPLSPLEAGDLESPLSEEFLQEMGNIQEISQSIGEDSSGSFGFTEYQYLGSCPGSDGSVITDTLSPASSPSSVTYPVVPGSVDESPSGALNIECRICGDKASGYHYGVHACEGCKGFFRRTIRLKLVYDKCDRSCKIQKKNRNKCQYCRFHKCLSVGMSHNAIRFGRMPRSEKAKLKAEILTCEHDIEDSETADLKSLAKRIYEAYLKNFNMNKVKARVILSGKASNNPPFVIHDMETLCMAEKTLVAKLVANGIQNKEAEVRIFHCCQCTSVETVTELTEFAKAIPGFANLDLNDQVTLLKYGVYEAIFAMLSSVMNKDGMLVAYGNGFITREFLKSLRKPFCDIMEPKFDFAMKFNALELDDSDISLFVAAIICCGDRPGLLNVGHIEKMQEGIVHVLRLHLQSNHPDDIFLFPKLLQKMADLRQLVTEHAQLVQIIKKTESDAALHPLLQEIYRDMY
Outline: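 Chemiluminescence from complemented enzyme reported PPARalpha activation in cells after 6 hr of compound treatment at 37 C. The detection reagent was incubated for 60 min at room temperature, and compounds were scored as agonists.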

[10] = qHTS assay for small molecule agonists of the antioxidant response element (ARE) signaling pathway measured by Nrf2-dependant transcriptional activity (AID 720636; active = well fitted curve in the direction sought with a large enough effect in the repeat runs; an effect the other way counts as inactive or inconclusive; also: % of control where 0% means no effect)
Outline: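 ARE-luc HepG2 cells carrying an Nrf2-responsive luciferase reporter were plated in medium with 1% dialyzed FBS, left 6 hr at 37 C to attach, then exposed to compound for 16 hr. Luciferase luminescence was read after ONE-Glo addition.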

[11] = qHTS assay for small molecule agonists of the antioxidant response element (ARE) signaling pathway measured by Nrf2-dependant transcriptional activity - cell viability counter screen (AID 720653; active = well fitted curve in the direction sought with a large enough effect in the repeat runs; an effect the other way counts as inactive or inconclusive; also: potency is read from the fitted curve at half-maximal effect; as to max response: % is scaled to controls: 0 for no effect and ±100 for the full control effect); settings: ARE-bla HepG2 viability, CellTiter-Glo ATP luminescence, 16 h; max response: stronger effect = lower value
Outline: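 Cytotoxicity counter screen: intracellular ATP quantified by CellTiter-Glo luminescence in the same ARE-bla HepG2 plates, after 16 h compound exposure and a 2 h beta-lactamase substrate step.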

[12] = qHTS assay for cell viability of HEK293 cells (AID 743288); settings: ATP luminescence (CellTiter-Glo), 18 h; max response: stronger effect = lower value; also: nearly all actives have a fitted effect of over 50% in size; also: potency is read from the fitted curve at half-maximal effect
Outline: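 Steps: plate 2,000 parental HEK293 cells per well; incubate ≥5 h, 37 C; add compounds in DMSO; incubate 18 h, 37 C; add CellTiter-Glo; wait 30 min at room temperature; read luminescence.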

[13] = qHTS assay for cell viability of the p53RE-bla HCT-116 cell line (AID 743292); also: nearly all actives have a fitted effect of over 55% in size; also: potency is read from the fitted curve at half-maximal effect
Outline: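 CellSensor p53RE-bla HCT-116 cells, 4,000/well, preincubated 5 h at 37 C, then exposed to compounds in DMSO for 16 h at 37 C. Viability read as CellTiter-Glo luminescence (intracellular ATP) after 30 min at room temperature.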

[14] = target: Nuclear receptor subfamily 1 group I member 2 (Rattus norvegicus) (UniProt Q9R1A7); test: qHTS assay for small molecule activators of the rat pregnane X receptor (rPXR) signaling pathway (AID 651751; call rule not given here; also: 0% is about no effect); settings: rPXR reporter cells, luciferase (One-Glo), 24 h
Sequence of Nuclear receptor subfamily 1 group I member 2 (Rattus norvegicus) (Q9R1A7 whole entry, looked up): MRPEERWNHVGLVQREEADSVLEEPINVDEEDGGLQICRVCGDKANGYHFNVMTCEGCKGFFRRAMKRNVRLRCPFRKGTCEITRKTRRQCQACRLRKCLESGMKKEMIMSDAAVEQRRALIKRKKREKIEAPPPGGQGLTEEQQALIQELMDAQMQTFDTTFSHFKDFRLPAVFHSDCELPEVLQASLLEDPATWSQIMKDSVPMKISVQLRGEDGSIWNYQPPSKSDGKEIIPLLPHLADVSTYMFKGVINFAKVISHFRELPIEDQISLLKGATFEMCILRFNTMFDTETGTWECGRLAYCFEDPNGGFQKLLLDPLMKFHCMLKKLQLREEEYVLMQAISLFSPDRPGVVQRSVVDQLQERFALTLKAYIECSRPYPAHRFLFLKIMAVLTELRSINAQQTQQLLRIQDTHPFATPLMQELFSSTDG

[15] = qHTS assay for small molecule activators of the human pregnane X receptor (PXR) signaling pathway (AID 720659; call rule not given here; also: 0% is about no effect)
[16] = target: Vitamin D3 receptor (Homo sapiens) (UniProt P11473); test: qHTS assay for small molecule agonists of vitamin D receptor signaling (AID 588543; calls by dose curve;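 also: 0% = DMSO basal and 100% = reference agonist control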)
Sequence of Vitamin D3 receptor (Homo sapiens) (P11473 whole entry, looked up): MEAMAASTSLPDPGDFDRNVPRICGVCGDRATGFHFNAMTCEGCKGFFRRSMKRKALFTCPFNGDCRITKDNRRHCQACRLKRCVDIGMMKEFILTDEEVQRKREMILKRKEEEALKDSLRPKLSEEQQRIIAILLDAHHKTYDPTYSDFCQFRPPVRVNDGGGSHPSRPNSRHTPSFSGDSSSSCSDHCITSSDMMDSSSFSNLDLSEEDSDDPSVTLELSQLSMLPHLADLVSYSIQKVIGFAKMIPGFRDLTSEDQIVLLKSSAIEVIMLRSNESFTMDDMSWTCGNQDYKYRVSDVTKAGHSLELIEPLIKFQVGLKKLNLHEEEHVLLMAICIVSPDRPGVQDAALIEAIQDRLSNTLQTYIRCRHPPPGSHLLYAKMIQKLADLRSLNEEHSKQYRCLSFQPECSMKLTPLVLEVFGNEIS
Outline: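 VDR-UAS-bla HEK293T cells, 2000/well, 2% charcoal-stripped FBS; compound titration 16 h at 37 C; CCF4 beta-lactamase ratio read. Normalized to 50 nM 1-alpha,25-dihydroxyvitamin D3 (100%) and DMSO; Hill fit gives EC50, efficacy.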

[17] = qHTS assay for small molecule antagonists of peroxisome proliferator-activated receptor delta signaling (AID 588535; active = well fitted inhibition curve with a large enough effect in the signal ratio, with a control signal flat, not every such curve was filed as active; the % refers to the signal ratio;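 as to max response: cells co-treated with a PPAR-delta agonist as stimulator during compound exposure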); settings: HEK293T PPARd-UAS-bla, beta-lactamase FRET ratio, 18 h; 460 nm channel
Outline: (§2)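 Antagonist-mode qHTS using GeneBLAzer PPAR-delta-UAS-bla HEK293T cells; compound exposure 18 hrs at 37 C over a titration. Ratiometric CCF4 fluorescence at 460/530 nm; concentration-response points fitted to the Hill equation.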

[18] = target: Peroxisome proliferator-activated receptor delta (Homo sapiens) (UniProt Q03181); test: as above
Sequence of Peroxisome proliferator-activated receptor delta (Homo sapiens) (Q03181 whole entry, looked up): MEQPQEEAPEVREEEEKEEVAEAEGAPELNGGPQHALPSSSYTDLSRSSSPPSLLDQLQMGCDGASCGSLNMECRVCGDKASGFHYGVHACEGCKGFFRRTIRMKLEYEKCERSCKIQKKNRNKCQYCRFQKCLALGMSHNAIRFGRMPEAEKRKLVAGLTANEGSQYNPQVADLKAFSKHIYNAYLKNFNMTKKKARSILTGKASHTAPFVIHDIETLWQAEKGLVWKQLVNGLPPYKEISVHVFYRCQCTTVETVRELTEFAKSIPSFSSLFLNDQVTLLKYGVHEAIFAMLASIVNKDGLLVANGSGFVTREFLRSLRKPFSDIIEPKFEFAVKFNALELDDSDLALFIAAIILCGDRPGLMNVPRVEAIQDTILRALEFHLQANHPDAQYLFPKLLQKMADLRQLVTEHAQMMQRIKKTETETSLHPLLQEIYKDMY
Outline: as §2

[19] = target: Vitamin D3 receptor (Homo sapiens) (UniProt P11473); test: qHTS assay for small molecule antagonists of vitamin D receptor signaling (AID 588541; calls by dose curve;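 also: receptor activated by calcitriol during compound treatment; series mostly up to about 77 µM; % is scaled to controls: 0 for no effect and ±100 for the full control effect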)
Outline: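 Antagonist-mode beta-lactamase reporter assay: HEK293T VDR-UAS-bla cells were exposed to titrated compound alongside 1-alpha,25-dihydroxyvitamin D3 at 3 nM final for 16 h. Values were normalized to the 50 nM agonist control and DMSO basal, with IC50 and efficacy from Hill equation fits.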

[20] = qHTS assay for small molecule activators of the nuclear factor-kappa B (NF-kB) signaling pathway (AID 651749; active = well fitted activation curve with a large enough effect in the signal ratio; the % refers to the signal ratio; also: series mostly up to about 77 µM; % of control where 0% means no effect); settings: NF-kB-bla ME-180 cells, beta-lactamase FRET ratio, 16 h; activation: stronger effect = higher value
Outline: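 FRET-based beta-lactamase detection in ME-180 cells reports NF-kB response-element-driven transcription following overnight (16 hr) compound treatment.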

COC(=O)c1ccc(I)cc1S(=O)(=O)NC(=O)Nc1nc(C)nc(OC)n1
inactive: Potency [1] | Potency [3] | Potency [4] | max response [6] -12.1% | activation [7] -2.48% | activation [8] 2.67% | max response [9] -0.424% | Potency [10] | max response [11] -4.44% | max response [12] -13.7% | Potency [13] | max response [14] 3.28% | outcome [15]
-6.12%: max response [2]
-4.15%: max response [5]

CCCCCCCCCCCC(=O)OC
active: Potency [11] 35.5 µM | Potency [12] 25.1 µM | Potency [13] 28.2 µM
inactive: outcome [16] | activation [8] 1.82% | max response [9] 2.34%

OCCOCCOCCOCCOCCO
-8.78%: max response [5]
-16.8%: max response [17]
inactive: Potency [18] | Potency [19] | outcome [16] | Potency [3] | Potency [4] | activation [7] 2.86% | max response [9] -1.15% | Potency [10] | max response [11] -9.49% | max response [12] -4.24% | Potency [13]
5.49%: max response [2]

CCNc1nc(NC(C)CC)nc(OC)n1 (stereo unspecified)
-13.5%: max response [2]
-8.46%: max response [5]
inactive: Potency [1] | Potency [19] | Potency [3] | Potency [4] | max response [6] 7.45% | activation [7] -1.96% | activation [8] 2.63% | max response [9] 5.06% | Potency [10] | max response [11] 16.1% | max response [12] -2.08% | Potency [13] | max response [14] 1.4% | outcome [15]

COC(=O)c1ccc(CNS(C)(=O)=O)cc1S(=O)(=O)NC(=O)Nc1nc(OC)cc(OC)n1
-12.9%: max response [5]
10.6%: max response [2]
inactive: Potency [1] | Potency [19] | outcome [16] | Potency [3] | Potency [4] | max response [6] 13.2% | activation [20] 1.5% | activation [8] -2.23% | Potency [10] | max response [11] 12.1% | max response [12] 10.3% | max response [14] -5.5% | outcome [15]

Cc1cc(Cc2cc(C)cc(C(C)(C)C)c2O)c(O)c(C(C)(C)C)c1
active: Potency [11] 39.8 µM | Potency [12] 50.1 µM | Potency [13] 44.7 µM
inactive: activation [8] -12.4% | Potency [10]

COCCOCCOCCOC
0.474%: max response [5]
-14.6%: max response [2]
inactive: Potency [1] | Potency [19] | Potency [3] | Potency [4] | max response [6] 2.59% | activation [7] 0.451% | activation [20] 0.99% | activation [8] -0.0635% | max response [11] 1.56% | max response [12] -11.9% | Potency [13] | max response [14] -0.732% | outcome [15]

S=C(S)NCCNC(=S)S
inactive: Potency [1] | outcome [16] | Potency [4] | activation [8] 0.998% | max response [9] 0.0068% | max response [11] -0.0675% | max response [12] -6.97% | Potency [13] | max response [14] -0.407%

CCCCCCCCCCCC[N+](C)(C)C
5.9%: max response [5]
-26.8%: max response [17]
inactive: Potency [1] | Potency [18] | Potency [19] | outcome [16] | Potency [4] | activation [7] 12.8% | activation [20] -3.69% | activation [8] 9.5% | max response [9] -0.842% | Potency [10] | max response [11] -23.2% | max response [12] -25.6% | max response [14] -11.2% | outcome [15]
active: Potency [6] 17.8 µM

CS(=O)(=O)c1ccc(Cl)cc1
0.314%: max response [2]
-4.7%: max response [5]
inactive: Potency [1] | Potency [18] | Potency [19] | Potency [3] | Potency [4] | max response [6] -18.5% | activation [8] 0.81% | max response [9] -0.188% | Potency [10] | max response [11] 0.283% | max response [12] -17.3% | Potency [13] | max response [14] 3.76% | outcome [15]
15.6%: max response [17]

Brc1ccc(Oc2ccc(Br)cc2)cc1
inactive: Potency [1] | Potency [18] | Potency [19] | Potency [4] | max response [6] 3.5% | activation [7] 0.901% | max response [9] 4.27% | Potency [10] | max response [11] -9.27% | max response [12] -10% | Potency [13] | max response [14] -1.1% | outcome [15]
0.317%: max response [17]
-2.23%: max response [5]

CCCCC(CC)COC(=O)CS (stereo unspecified)
-9.5%: max response [5]
-9.7%: max response [2]
inactive: Potency [1] | Potency [19] | Potency [3] | Potency [4] | activation [7] -0.039% | activation [20] 1.76% | max response [9] -1.44% | Potency [10] | max response [11] 1.32% | max response [12] -2.56% | max response [14] 0.0458% | outcome [15]

Oc1ccc(Nc2ccccc2)cc1
inactive: Potency [1] | outcome [16] | Potency [4] | activation [20] -2.8% | activation [8] -0.687% | Potency [10] | max response [11] -6.61% | max response [12] -10.5% | Potency [13] | max response [14] 0.0407% | outcome [15]

O=[N+]([O-])c1ccc(O)cc1C(F)(F)F
inactive: Potency [18] | Potency [19] | Potency [4] | activation [8] 14.2% | max response [9] -8.59% | Potency [10] | Potency [13] | outcome [15]
active: Potency [6] 7.94 µM | Potency [7] 31.6 µM
6.72%: max response [5]
-4.35%: max response [17]

CC(C)CCCCCCCCCCCCCCC(=O)O
-6.99%: max response [2]
inactive: Potency [1] | Potency [18] | Potency [3] | Potency [4] | activation [20] -0.531% | activation [8] -2.9% | Potency [10] | max response [12] -0.822% | Potency [13] | max response [14] 1.88% | outcome [15]
7.35%: max response [17]
-12.3%: max response [5]
active: Potency [9] 39.8 µM
